# Measured values published in article PMC7862700, “An all-to-all approach to the identification of sequence-specific readers for epigenetic DNA modifications on cytosine”.
# Key:
# Assay in all cases: DAPPL (digital affinity profiling via proximity ligation, sequencing); 10 mM Tris-HCl pH 7.5, 50 mM NaCl, 1 mM DTT, 4% glycerol, room temperature, 30 min; GST-TFs on glutathione beads, 16-mer random dsDNA library, 0.1% formaldehyde crosslink after washing; high values mean tight binding
# FLI1 = target: T1, FLI1 (Homo sapiens, UniProt Q01543 1-452); settings: protein: recombinant; tags: N-terminal GST; dsDNA, one strand shown
# T1 sequence: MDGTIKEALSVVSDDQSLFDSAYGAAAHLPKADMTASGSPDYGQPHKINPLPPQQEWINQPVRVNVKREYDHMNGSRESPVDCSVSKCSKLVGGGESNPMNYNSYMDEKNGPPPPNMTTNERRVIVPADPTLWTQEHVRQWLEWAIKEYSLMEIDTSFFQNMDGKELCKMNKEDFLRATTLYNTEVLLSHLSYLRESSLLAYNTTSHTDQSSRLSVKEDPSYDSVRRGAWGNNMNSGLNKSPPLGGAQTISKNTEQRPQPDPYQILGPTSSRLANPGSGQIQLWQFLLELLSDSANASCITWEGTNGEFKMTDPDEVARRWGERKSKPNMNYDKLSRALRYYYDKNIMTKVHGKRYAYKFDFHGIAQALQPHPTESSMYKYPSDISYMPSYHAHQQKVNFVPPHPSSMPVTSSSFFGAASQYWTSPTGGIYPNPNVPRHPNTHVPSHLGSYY
# Method in brief: (§1)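 Pools of DNA-barcoded human transcription factors, expressed in yeast as GST fusions on glutathione beads and combined with a tag-only sample, were incubated with 200 nmole of a 16-mer random double-stranded DNA library. Incubation took 30 min at room temperature in Tris/NaCl/DTT/glycerol buffer and was followed by washing, 0.1% formaldehyde crosslinking, proximity ligation (BsaI/T4 ligase, 1 h, 37 °C), PCR amplification and sequencing on an Illumina NextSeq500. Binding signal is the ratio of a hexamer's read frequency for a factor to its frequency for the tag-only sample.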
# ELK1 = target: T2, ELK1 (Homo sapiens, UniProt P19419 1-428); settings: protein: recombinant; tags: N-terminal GST; dsDNA, one strand shown
# T2 sequence: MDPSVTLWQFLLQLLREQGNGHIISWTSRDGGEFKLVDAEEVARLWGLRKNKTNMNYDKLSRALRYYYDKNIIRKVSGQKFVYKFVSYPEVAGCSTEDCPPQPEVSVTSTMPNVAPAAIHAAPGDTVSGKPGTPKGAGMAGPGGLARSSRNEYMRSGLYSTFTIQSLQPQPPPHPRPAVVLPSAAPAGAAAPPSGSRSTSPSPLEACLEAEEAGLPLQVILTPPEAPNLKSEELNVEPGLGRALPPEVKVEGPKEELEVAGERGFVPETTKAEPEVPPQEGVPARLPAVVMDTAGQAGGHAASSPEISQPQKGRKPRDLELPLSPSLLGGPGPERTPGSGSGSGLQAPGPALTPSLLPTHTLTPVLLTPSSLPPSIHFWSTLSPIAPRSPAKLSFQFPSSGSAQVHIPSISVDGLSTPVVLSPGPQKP
# Method in brief: as §1
# GABPA = target: T3, GABPA (Homo sapiens, UniProt Q06546 1-454); settings: protein: recombinant; tags: N-terminal GST; dsDNA, one strand shown
# T3 sequence: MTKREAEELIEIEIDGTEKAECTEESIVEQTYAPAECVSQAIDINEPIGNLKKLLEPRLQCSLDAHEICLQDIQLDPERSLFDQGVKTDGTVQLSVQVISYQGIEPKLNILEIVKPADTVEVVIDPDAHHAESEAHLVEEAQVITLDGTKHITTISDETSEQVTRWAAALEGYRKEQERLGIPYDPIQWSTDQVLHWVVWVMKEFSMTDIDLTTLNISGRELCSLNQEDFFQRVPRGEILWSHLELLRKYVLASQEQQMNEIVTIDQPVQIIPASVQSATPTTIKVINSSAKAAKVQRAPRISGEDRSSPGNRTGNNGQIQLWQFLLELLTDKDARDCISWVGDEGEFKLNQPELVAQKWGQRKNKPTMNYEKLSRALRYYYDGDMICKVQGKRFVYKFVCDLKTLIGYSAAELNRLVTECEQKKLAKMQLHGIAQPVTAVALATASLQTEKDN
# Method in brief: as §1
# ERG = target: T4, ERG (Homo sapiens, UniProt P11308 1-479); settings: protein: recombinant; tags: N-terminal GST; dsDNA, one strand shown
# T4 sequence: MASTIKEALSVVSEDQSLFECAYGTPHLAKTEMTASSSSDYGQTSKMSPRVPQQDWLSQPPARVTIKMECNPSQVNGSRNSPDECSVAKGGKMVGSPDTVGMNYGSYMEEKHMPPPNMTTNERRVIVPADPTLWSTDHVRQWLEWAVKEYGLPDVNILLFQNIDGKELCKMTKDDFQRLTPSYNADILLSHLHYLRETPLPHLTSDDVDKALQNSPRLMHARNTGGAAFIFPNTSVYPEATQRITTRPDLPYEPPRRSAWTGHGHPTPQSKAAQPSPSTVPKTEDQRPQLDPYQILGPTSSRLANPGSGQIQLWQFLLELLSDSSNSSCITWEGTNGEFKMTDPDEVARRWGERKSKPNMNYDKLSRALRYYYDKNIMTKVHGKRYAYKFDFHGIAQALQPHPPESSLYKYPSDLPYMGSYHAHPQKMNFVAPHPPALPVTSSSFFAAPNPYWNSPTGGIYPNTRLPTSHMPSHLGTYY
# Method in brief: as §1
# ELF1 = ELF1 (Homo sapiens, UniProt P32519 1-619); settings: protein: recombinant; tags: N-terminal GST; dsDNA, one strand shown
# Method in brief: as §1
# EHF = target: T5, EHF (Homo sapiens, UniProt Q9NZC4 1-300); settings: protein: recombinant; tags: N-terminal GST; dsDNA, one strand shown
# T5 sequence: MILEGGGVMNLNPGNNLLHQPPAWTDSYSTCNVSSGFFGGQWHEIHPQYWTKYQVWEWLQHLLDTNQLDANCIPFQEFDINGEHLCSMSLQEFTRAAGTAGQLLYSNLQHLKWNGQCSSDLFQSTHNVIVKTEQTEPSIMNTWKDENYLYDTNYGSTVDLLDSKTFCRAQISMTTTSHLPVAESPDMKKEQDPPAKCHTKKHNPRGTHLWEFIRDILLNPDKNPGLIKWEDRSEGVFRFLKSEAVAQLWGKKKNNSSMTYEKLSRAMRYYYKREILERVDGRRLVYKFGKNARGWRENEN
# Method in brief: as §1
# SPI1 = SPI1 (Homo sapiens, UniProt P17947 1-270); settings: protein: recombinant; tags: N-terminal GST; dsDNA, one strand shown
# Method in brief: as §1
# SPIB = SPIB (Homo sapiens, UniProt Q01892 1-262); settings: protein: recombinant; tags: N-terminal GST; dsDNA, one strand shown
# Method in brief: as §1
# ELK3 = target: T6, ELK3 (Homo sapiens, UniProt P41970 1-407); settings: protein: recombinant; tags: N-terminal GST; dsDNA, one strand shown
# T6 sequence: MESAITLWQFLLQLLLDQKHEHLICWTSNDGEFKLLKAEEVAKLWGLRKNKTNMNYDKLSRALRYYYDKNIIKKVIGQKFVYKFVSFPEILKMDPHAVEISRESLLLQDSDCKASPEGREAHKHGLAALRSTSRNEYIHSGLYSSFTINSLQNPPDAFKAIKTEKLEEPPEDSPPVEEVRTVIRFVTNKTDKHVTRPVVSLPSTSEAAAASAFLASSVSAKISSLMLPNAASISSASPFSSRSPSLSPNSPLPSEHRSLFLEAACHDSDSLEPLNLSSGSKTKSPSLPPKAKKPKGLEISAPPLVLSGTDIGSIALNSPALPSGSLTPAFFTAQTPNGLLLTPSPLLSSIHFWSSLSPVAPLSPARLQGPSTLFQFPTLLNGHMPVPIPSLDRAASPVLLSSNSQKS
# Method in brief: as §1
# FEV = target: T7, FEV (Homo sapiens, UniProt Q99581 1-238); settings: protein: recombinant; tags: N-terminal GST; dsDNA, one strand shown
# T7 sequence: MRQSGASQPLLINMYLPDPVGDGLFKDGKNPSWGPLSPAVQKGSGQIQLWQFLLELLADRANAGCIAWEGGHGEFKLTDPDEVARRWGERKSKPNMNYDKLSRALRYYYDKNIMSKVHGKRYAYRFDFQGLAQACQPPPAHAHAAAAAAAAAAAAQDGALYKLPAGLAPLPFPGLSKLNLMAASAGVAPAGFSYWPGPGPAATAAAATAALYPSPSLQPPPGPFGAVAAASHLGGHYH
# Method in brief: as §1
# ETV5 = ETV5 (Homo sapiens, UniProt P41161 1-510); settings: protein: recombinant; tags: N-terminal GST; dsDNA, one strand shown
# Method in brief: as §1
# HSF1 = HSF1 (Homo sapiens, UniProt Q00613 1-529); settings: protein: recombinant; tags: N-terminal GST; chain copies: 3; dsDNA, one strand shown
# Method in brief: as §1
# SPIC = target: T8, SPIC (Homo sapiens, UniProt Q8N5J4 1-248); settings: protein: recombinant; tags: N-terminal GST; dsDNA, one strand shown
# T8 sequence: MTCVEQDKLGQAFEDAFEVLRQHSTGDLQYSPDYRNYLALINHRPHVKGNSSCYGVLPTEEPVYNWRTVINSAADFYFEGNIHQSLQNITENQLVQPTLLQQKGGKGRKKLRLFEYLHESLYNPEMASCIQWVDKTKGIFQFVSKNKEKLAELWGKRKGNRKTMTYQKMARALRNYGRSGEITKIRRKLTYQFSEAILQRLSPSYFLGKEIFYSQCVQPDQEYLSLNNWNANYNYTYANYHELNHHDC
# Method in brief: as §1
# ELF4 = ELF4 (Homo sapiens, UniProt Q99607 1-663); settings: protein: recombinant; tags: N-terminal GST; dsDNA, one strand shown
# Method in brief: as §1
# ELK4 = target: T9, ELK4 (Homo sapiens, UniProt P28324-2 1-405); settings: protein: recombinant; tags: N-terminal GST; dsDNA, one strand shown
# T9 sequence: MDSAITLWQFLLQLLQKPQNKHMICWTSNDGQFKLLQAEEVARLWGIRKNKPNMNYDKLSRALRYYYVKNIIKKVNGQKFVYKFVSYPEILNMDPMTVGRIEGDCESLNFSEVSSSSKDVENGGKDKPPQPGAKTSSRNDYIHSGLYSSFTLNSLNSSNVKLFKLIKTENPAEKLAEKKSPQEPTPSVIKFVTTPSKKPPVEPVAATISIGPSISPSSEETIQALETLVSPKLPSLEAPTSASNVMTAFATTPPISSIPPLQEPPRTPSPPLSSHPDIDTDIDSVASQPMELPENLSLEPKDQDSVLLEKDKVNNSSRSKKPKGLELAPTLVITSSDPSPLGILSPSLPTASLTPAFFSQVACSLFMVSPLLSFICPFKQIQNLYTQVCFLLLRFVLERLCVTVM
# Method in brief: as §1
# ETV2 = target: T10, ETV2 (Homo sapiens, UniProt O00321 1-342); settings: protein: recombinant; tags: N-terminal GST; dsDNA, one strand shown
# T10 sequence: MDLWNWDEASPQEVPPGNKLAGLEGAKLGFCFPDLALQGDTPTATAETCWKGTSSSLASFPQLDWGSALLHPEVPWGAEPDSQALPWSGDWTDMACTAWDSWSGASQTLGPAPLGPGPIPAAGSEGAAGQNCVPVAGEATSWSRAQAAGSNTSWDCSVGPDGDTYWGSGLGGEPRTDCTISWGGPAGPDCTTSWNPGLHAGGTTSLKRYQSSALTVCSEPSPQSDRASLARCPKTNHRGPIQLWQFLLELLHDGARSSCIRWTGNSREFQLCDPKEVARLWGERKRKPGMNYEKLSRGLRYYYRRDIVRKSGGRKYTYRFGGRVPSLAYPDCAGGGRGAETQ
# Method in brief: as §1
# ELF3 = target: T11, ELF3 (Homo sapiens, UniProt P78545 1-371); settings: protein: recombinant; tags: N-terminal GST; dsDNA, one strand shown
# T11 sequence: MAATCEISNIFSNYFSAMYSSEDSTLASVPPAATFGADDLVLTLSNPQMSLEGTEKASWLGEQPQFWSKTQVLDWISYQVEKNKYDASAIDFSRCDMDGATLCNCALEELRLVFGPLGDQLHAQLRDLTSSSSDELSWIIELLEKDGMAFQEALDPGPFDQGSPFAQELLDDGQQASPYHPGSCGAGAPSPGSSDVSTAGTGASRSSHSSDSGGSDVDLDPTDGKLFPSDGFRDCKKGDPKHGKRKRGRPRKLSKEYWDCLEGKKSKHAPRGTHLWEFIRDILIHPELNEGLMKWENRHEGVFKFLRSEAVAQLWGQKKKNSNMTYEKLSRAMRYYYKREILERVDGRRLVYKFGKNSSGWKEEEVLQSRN
# Method in brief: as §1
# CRX = CRX (Homo sapiens, UniProt O43186 1-299); settings: protein: recombinant; tags: N-terminal GST; dsDNA, one strand shown
# Method in brief: as §1
# ETV1 = ETV1 (Homo sapiens, UniProt P50549 1-477); settings: protein: recombinant; tags: N-terminal GST; dsDNA, one strand shown
# Method in brief: as §1
# CRX, sequence (O43186 whole entry): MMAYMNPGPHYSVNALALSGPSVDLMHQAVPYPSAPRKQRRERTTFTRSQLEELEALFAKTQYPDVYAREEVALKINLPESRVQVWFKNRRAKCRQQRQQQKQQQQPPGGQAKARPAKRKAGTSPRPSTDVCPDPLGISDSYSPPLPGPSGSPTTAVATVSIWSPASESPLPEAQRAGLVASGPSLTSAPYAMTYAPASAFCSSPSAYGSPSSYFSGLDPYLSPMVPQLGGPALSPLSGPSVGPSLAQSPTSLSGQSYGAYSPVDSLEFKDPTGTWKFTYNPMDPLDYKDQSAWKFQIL
# SPIB, sequence (Q01892 whole entry): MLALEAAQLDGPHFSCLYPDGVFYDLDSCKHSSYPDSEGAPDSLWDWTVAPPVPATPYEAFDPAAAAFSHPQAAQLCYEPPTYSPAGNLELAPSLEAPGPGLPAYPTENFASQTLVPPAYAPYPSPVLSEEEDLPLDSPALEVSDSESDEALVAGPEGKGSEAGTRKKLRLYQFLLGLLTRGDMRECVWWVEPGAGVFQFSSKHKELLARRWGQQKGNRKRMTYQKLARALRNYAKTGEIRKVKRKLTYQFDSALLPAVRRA
# ETV1, sequence (P50549 whole entry): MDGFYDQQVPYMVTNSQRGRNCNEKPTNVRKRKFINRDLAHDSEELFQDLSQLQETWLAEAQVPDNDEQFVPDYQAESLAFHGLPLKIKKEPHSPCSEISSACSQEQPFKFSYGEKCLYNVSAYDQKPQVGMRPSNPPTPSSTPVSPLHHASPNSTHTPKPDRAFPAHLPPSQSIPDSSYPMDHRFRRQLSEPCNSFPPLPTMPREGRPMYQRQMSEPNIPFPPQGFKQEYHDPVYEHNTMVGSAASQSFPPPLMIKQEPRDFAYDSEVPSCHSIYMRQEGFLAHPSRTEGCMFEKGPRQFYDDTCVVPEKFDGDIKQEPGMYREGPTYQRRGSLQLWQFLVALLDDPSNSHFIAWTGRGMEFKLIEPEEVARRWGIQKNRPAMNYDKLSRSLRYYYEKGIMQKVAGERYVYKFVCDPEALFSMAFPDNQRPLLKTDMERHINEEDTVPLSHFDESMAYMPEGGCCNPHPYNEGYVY
# HSF1, sequence (Q00613 whole entry): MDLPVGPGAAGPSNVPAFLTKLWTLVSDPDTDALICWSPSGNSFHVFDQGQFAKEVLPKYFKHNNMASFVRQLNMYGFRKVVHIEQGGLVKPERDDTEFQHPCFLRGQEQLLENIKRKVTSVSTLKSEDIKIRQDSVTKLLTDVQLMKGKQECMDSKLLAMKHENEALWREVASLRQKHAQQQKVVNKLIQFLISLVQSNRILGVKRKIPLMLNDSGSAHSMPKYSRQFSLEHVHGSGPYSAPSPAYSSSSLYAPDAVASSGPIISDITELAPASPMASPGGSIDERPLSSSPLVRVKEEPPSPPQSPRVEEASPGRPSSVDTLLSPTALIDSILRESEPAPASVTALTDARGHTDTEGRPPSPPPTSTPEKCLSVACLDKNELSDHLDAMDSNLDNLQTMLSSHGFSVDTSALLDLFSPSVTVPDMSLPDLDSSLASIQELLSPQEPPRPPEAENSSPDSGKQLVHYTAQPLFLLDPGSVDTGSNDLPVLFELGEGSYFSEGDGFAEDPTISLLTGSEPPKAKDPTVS
# ETV5, sequence (P41161 whole entry): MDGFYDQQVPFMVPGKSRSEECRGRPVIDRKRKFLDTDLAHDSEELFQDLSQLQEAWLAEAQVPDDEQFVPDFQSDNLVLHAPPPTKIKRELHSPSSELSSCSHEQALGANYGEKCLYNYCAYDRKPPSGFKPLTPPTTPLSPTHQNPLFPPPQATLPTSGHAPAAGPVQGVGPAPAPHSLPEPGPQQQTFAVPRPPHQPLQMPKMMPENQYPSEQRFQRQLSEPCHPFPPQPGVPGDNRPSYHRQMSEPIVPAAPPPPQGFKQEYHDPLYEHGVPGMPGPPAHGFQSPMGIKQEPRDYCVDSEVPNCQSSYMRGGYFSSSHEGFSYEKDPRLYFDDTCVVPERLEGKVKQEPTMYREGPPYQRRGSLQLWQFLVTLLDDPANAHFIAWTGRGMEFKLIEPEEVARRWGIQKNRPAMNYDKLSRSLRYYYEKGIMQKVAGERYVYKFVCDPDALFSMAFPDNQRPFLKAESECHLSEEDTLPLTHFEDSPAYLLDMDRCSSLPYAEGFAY
# ELF1, sequence (P32519 whole entry): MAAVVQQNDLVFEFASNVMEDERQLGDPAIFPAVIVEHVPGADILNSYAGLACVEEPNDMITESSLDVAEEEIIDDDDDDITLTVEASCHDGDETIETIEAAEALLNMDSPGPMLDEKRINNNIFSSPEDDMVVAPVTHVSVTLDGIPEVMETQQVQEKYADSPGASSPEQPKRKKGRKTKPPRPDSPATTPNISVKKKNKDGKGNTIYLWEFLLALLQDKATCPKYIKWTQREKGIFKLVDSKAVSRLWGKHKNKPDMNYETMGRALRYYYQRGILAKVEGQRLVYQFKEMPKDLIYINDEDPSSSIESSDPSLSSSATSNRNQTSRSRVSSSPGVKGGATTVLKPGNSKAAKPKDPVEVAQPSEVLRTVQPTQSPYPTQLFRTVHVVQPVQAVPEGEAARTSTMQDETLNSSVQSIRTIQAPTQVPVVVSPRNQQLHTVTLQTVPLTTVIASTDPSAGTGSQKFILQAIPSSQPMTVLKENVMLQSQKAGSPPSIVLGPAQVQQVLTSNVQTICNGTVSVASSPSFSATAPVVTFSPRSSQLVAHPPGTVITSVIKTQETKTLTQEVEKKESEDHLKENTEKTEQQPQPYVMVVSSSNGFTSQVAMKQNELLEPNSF
# ELF4, sequence (Q99607 whole entry): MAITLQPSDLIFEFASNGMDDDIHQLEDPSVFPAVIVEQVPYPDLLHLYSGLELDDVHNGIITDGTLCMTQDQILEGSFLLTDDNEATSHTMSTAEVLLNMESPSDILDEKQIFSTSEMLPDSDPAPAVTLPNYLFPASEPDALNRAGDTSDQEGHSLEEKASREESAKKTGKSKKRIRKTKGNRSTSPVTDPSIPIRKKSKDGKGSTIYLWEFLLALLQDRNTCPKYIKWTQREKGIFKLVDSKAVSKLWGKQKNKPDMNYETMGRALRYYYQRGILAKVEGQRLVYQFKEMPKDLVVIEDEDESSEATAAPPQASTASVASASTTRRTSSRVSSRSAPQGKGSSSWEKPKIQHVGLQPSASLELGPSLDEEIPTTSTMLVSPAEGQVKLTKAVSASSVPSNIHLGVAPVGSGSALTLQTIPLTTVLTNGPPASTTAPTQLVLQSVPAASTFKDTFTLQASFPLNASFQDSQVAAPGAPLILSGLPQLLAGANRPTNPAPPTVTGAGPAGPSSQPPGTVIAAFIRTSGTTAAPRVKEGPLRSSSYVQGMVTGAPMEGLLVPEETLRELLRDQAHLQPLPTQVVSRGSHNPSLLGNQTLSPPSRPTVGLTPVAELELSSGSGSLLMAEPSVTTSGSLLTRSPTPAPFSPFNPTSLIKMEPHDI
sequence,measurement,setting,value
CTAATT,binding signal,FLI1,"1.35 fold enrichment (6-mer frequency, TF over GST control)"
same,binding signal,ELK1,"1.2 fold enrichment (6-mer frequency, TF over GST control)"
same,binding signal,GABPA,"1.33 fold enrichment (6-mer frequency, TF over GST control)"
same,binding signal,ERG,"1.36 fold enrichment (6-mer frequency, TF over GST control)"
same,binding signal,ELF1,"1.43 fold enrichment (6-mer frequency, TF over GST control)"
same,binding signal,EHF,"1.33 fold enrichment (6-mer frequency, TF over GST control)"
same,binding signal,SPI1,"1.3 fold enrichment (6-mer frequency, TF over GST control)"
same,binding signal,SPIB,"1.37 fold enrichment (6-mer frequency, TF over GST control)"
same,binding signal,ELK3,"1.4 fold enrichment (6-mer frequency, TF over GST control)"
same,binding signal,FEV,"1.35 fold enrichment (6-mer frequency, TF over GST control)"
same,binding signal,ETV5,"1.28 fold enrichment (6-mer frequency, TF over GST control)"
same,binding signal,HSF1,"1.47 fold enrichment (6-mer frequency, TF over GST control)"
same,binding signal,SPIC,"1.46 fold enrichment (6-mer frequency, TF over GST control)"
same,binding signal,ELF4,"1.38 fold enrichment (6-mer frequency, TF over GST control)"
same,binding signal,ELK4,"1.27 fold enrichment (6-mer frequency, TF over GST control)"
same,binding signal,ETV2,"1.57 fold enrichment (6-mer frequency, TF over GST control)"
same,binding signal,ELF3,"1.48 fold enrichment (6-mer frequency, TF over GST control)"
same,binding signal,CRX,"2.09 fold enrichment (6-mer frequency, TF over GST control)"
same,binding signal,ETV1,"1.26 fold enrichment (6-mer frequency, TF over GST control)"
